# Experimental data published in PubChem BioAssay AID588342 (National Center for Advancing Translational Sciences (NCATS), 2011).
# Among all 360,000 compounds or so, about 25,000 (6.9%) were called active. A call without a number means that no potency is given here. About 9% were inconclusive and are not listed. Calls come from the whole dose curve; as a rule, active = well fitted inhibition curve with a large enough effect; inconclusive = small, poorly fitted or top-dose-only effect; inactive = flat fitted curve, though single readings scatter. This excerpt belongs to a sample that is enriched for actives.
# Molecular target: Luciferin 4-monooxygenase (Photinus pyralis) (UniProt P08659)
# Sequence (P08659 whole entry, looked up): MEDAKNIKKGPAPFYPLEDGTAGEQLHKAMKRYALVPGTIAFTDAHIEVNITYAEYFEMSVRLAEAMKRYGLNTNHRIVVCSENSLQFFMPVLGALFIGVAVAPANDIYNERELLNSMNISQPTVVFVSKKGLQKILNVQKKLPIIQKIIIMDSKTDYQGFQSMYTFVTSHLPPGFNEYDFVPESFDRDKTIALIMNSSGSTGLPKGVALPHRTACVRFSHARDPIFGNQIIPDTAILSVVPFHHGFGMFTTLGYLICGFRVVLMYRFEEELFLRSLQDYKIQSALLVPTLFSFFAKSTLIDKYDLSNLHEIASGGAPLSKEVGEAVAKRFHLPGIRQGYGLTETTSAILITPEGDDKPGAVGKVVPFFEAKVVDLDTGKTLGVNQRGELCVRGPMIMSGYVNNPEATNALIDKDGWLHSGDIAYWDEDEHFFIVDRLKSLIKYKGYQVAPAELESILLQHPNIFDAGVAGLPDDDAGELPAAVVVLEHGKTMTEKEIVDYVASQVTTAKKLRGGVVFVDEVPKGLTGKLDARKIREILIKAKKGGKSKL
# Test: qHTS profiling assay for firefly luciferase inhibitor/activator using purifed enzyme and Km concentrations of substrates (counterscreen for miR-21 project); note: nearly all actives have a fitted effect of over 55% in size
# Conditions: purified FLuc, luminescence inhibition; series mostly up to 57.5 µM
# Excerpt: MLPCN Grant: 1 R21 NS059478-01 (miR-21 grant) Assay Provider: NCGC NCGC Assay Overview: Firefly (Photinus pyralis) luciferase is one of the most commonly used transcriptional reporters for a number of reasons. It is considered one of the more dynamically responsive reporters -that is, responsive to changes in reporter transcription - as it requires no post-translational modifications and is enzymatically active directly after protein synthesis (Wood, 1998). Additionally, the half-life of the luciferase protein is short relative to other reporter-gene products (Wood, 1995). Whereas reporters with long half-lives potentially allow for increased signal due to accumulation of reporter-gene product, once accumulated in the cell, dynamic changes in reporter-gene expression may be difficult to detect(Fan and Wood, 2007; Almond et al., 2004). It has been shown that wild-type P. pyralis luciferase has a half-life of approximately […] hours in mammalian cells (Thompson et al., 1991). Firefly luciferase reporter-gene assays are also generally considered one of the most sensitive assay types (Wood, 1995; Wood, 1998). Although light produced in a bioluminescence reaction is of lower intensity than that produced during fluorescence emission, this is offset by little to no background light inherent to luminescent assays. Thus the luciferase reporter can be expressed at much lower levels than fluorescent proteins while still providing robust signal. # However, it was initially observed, in 1991, by Thompson et al., that compounds that resemble the substrates of firefly luciferase (FLuc) can act as competitive inhibitors of the enzyme, and that these compounds, upon interaction with luciferase in the cell, can actually stabilize the protein and increase its half-life. Accumulated intracellular FLuc protein can be measured as an increase in luminescence signal, upon addition of detection reagents (which contain high concentrations of FLuc substrates) commonly used in high-throughput screening. In cell-based reporter gene assays that use FLuc as the reporter gene to quantitate the potential influence of a given compound against the target biology, this apparent increase in luminescence can mistakenly be interpreted as identification of a compound that is active against the target of interest. This is the case for the miR-21 FLuc reporter gene assay used to identify inhibitors of the miR-21 pathway (PubChem AID 2289) - compounds of interest will inhibit miR-21 biogenesis/expression or activity, and are identified by causing an increase in luminescence, due to increased FLuc translation. However, FLuc inhibitory compounds that stabilize the FLuc protein will give an identical read-out, making it difficult to distinguish compounds that are active against the target from those active against FLuc. Previous profiling work to determine the prevalence of compounds that affect FLuc enzymatic activity (PubChem AID 411) identified that ~3% of the MLSMR library (then at ~72K) inhibited FLuc. […] Since the MLSMR had grown to ~350K compounds, and since it was expected that a significant percentage of compounds found active in the miR-21 FLuc assay would be FLuc inhibitors, the library was screened for activity against FLuc using a biochemical assay of purified FLuc and KM concentrations of FLuc substrates (D-luciferin and ATP).
# NCGC Assay Protocol Summary: Reagents: 50mM Tris acetate, pH 7.5; 10mM Mg acetate; 10uM D-luciferin (Sigma #L9504); 10uM ATP; 0.01% Tween-20; 0.05% BSA; 10nM P. pyralis luciferase (Sigma #L9506) Control compounds used were two known firefly luciferase inhibitors (compounds (2) and (5) in Auld et al., 2010), and DMSO. […]
row,Structure (SMILES),Potency
1,O=C(CSc1ccccc1)Nc1ccc(C(=O)Nc2cccc(O)c2)cc1,inactive
2,Cc1ccc(C2=Nc3c(ccc4ccccc34)C(c3ccncc3)=NN2)cc1,inactive
3,O=C(COc1ccc(Cl)cc1)Nc1ccccc1OCc1cc(=O)n2ccccc2n1,inactive
4,COCCCNC(=O)c1c(NC(=O)c2cc(=O)c3cc(C)c(C)cc3o2)sc2c1CCCC2,inactive
5,Cc1ccccc1CNC(=O)C(=O)NCC(c1cccs1)S(=O)(=O)c1cccs1 (centres undefined),inactive
6,COc1ccc(S(=O)(=O)N2CCOCC2)cc1NC(=O)CSc1cc(C)ccc1C,inactive
7,O=C(Nc1cccc(O)c1)c1ccc(C(=O)c2ccccc2)o1,6.75 µM (active)
8,CCOC(=O)c1sc(/N=C/Nc2nc(C)c(C(=O)OCC)s2)nc1C,inactive
9,O=C(O)C1=NN(c2c(F)c(F)cc(F)c2F)C(=O)CC1,inactive
10,CNc1nc2c(C)cccn2c(=O)c1C=Nc1ccc(OC)cc1,12 µM (active)
11,OCc1cnc(SCc2ccc(F)cc2)n1Cc1ccc(F)cc1,inactive
12,Cc1c(CCC(=O)O)c(=O)oc2c(C)c(OCc3ccccc3Cl)ccc12,inactive
13,CCc1ccc(C2N3CC4([N+](=O)[O-])CN2CC([N+](=O)[O-])(C3)C4(C)C)cc1 (centres undefined),inactive
14,COc1ccc(/C=N/N=C2/C(=O)Nc3ccccc32)cc1O,19 µM (active)
15,COc1cc(/C=N/NC(=O)c2ccoc2C)ccc1OCCN1CCCCC1,inactive
16,Cc1cc(C)nc(N/N=C/c2ccc([N+](=O)[O-])o2)n1,inactive
17,Cc1ccc(S(=O)(=O)NCc2nc3nc(C)cc(C)n3n2)cc1,inactive
18,CCOC(=O)c1cnc(Nc2nc3ccccc3o2)nc1CSC(=S)N1CCCCC1,9.53 µM (active)
19,Cc1cc(C)c2nc(NC(=O)C3CCCO3)sc2c1 (centres undefined),3.79 µM (active)
20,Nc1[nH]c(=S)nc2nc(-c3ccccc3)c(-c3ccccc3)nc12,inactive
21,COc1ccc(-c2onc(C)c2C)cc1S(=O)(=O)NCc1cccs1,inactive
22,Cc1ccc(-n2ncc(C(=O)N(C)Cc3ccccc3)c2-n2cccc2)cc1,inactive
23,CCCc1cc(=O)oc2c(C)c(OCC(=O)NCc3ccccn3)ccc12,inactive
24,Cc1ccc(OCC(=O)Nc2ccccc2C(=O)NC2CC2)cc1,inactive
25,COC(=O)c1scc(-c2ccccc2)c1S(=O)(=O)Nc1ccccc1,inactive
26,O=C(c1cc2cc(Br)cc(Br)c2oc1=O)N1CCOCC1,inactive

row,Structure (SMILES),Potency
1,COc1ccc(C2C(=O)N(C3CCCCC3)CC(=O)N2Cc2ccccc2Cl)cc1OC (centres undefined),inactive
2,CC(=O)N/C(=C\c1ccc(F)cc1)C(=O)NC(Cc1ccccc1)C(=O)O (centres undefined),inactive
3,O=C(Cc1cccs1)N/N=C/c1ccc(OCc2ccccc2)cc1,inactive
4,COC(=O)C1C(=O)c2c([nH]c(C(=O)OCCSC)c2C)CC1C (centres undefined),7.57 µM (active)
5,CCOC(=O)CSC1=Nc2ccccc2C2=NC(CCC(=O)NCc3ccc(F)cc3)C(=O)N12 (centres undefined),inactive
6,O=C1COc2ccc(C(=O)CSc3ccc(Br)cc3)cc2N1,inactive
7,COc1ccc(C(=O)Nc2ccc(-n3nncc3-c3ccccc3)cc2)cc1OC,inactive
8,COC(=O)[C@]1(S(=O)(=O)c2ccccc2)C[C@@H]2ON=C(c3ccc(OC)cc3)[C@@H]2C1,inactive
9,COc1cccc(/C=N/Nc2ncc(C(F)(F)F)cc2Cl)c1O,inactive
10,CCOc1ccccc1-c1cc(C(=O)N2CCOCC2)c2ccccc2n1,inactive
11,C=CCn1c(SCc2c(C)noc2C)nc2sc3c(c2c1=O)CCC(C)C3 (centres undefined),inactive
12,O=C(NC1CC(=O)N(c2ccc(Cl)cc2)C1)C1CCCC1 (centres undefined),inactive
13,OCCNc1nc(Nc2ccc(Cl)c(Cl)c2)nc2ccccc12,6.01 µM (active)
14,Cc1ccc(-c2nn(CCC(=O)Nc3ccc(OC(F)(F)F)cc3)c(=O)c3ccccc23)cc1,inactive
15,CC(=O)Nc1cccc(C(=O)OCC(=O)c2ccc3c(c2)OCO3)c1,0.135 µM (active)
16,CCN(CC)CCNc1ncnc2c1cnn2-c1cc(Cl)ccc1C,inactive
17,O=C(O)CC/C(=C\c1cc2c(cc1Br)OCO2)c1nc2ccccc2s1,inactive
18,COc1ccc2oc(=O)c(C(=O)N3CCCC3)cc2c1,inactive
19,CCCCOc1ccc(NC(=O)c2cc3c(n(-c4ccc(Cl)cc4)c2=O)CCCC3=O)cc1,inactive
20,Cc1nn(Cc2ccccc2)c(Cl)c1C(=O)OC1CCOC1=O (centres undefined),inactive
21,CN(CC(=O)NNC(=O)CNC(=O)c1ccccc1Cl)S(=O)(=O)c1ccc(Cl)cc1,inactive
22,c1c2c(cc3sc(N4CCCCC4)nc13)OCCO2,0.213 µM (active)
23,Cc1cc(NC(=O)CN2CCCC(C)C2)n(-c2nc3ccccc3s2)n1 (centres undefined),inactive
24,COc1ccc(OC)c(S(=O)(=O)Nc2ccccc2F)c1,inactive
25,COc1ccccc1NC(=O)COc1ccc(C(=O)OCC(=O)N(C(C)C)C(C)C)cc1OC,inactive
26,C/C(=N/NC(=O)c1ccncc1)c1ccc2c(c1)OCO2,inactive

row,Structure (SMILES),Potency
1,CCOc1cccc(C(=O)Nc2nnc(-c3cccs3)s2)c1,1.51 µM (active)
2,COc1ccc([N+](=O)[O-])cc1NC(=O)c1ccc(N(Cc2ccccc2C)S(C)(=O)=O)cc1,inactive
3,Oc1ccc(/C=N/NC2=NCCCCC2)c(O)c1,13.5 µM (active)
4,COCCNS(=O)(=O)c1cc(-c2nn3c(C)nnc3c3ccccc23)ccc1C,inactive
5,CSc1ccc(C2C(C(=O)Nc3ccccc3)=C(C)Nc3nc4ccccc4n32)cc1 (centres undefined),inactive
6,CC(=O)c1ccc(NC(=O)Cn2c(=O)oc3ccccc32)cc1,inactive
7,CCc1cccc(C)c1NS(=O)(=O)c1ccc(-c2cc(C)no2)s1,inactive
8,Cc1ccc(CNS(=O)(=O)c2ccc(-c3cc(C(F)(F)F)on3)s2)cc1,inactive
9,CC[N+]1(CC)CC2=Cc3ccccc3CC2C1 (centres undefined),inactive
10,O=[N+]([O-])c1ccc2nc(-c3ccccn3)[nH]c2c1,12 µM (active)
11,O=C(NCc1ccc(F)cc1)c1ccc(Cn2c(SCc3ccc(F)cc3)nc3cccnc32)cc1,4.78 µM (active)
12,CCOc1ccc2nc(N3CCC(C(=O)Nc4cc(C)ccc4C)CC3)sc2c1,inactive
13,CN(C)c1nc(Nc2ccc(Cl)c(Cl)c2)nc(N(C)C)n1,inactive
14,Cc1ccc2c(c1)N(C(=O)CCC(=O)N1CCc3ccccc3C1)CCO2,inactive
15,CCOC(=O)c1cnc(SCC(=O)Nc2ccccc2C(=O)OC)nc1N,inactive
16,O=C(/C(=C/c1cccc(Cl)c1)c1nc2ccccc2[nH]1)c1ccccc1,inactive
17,O=C(COC(=O)c1ccccc1SCC(=O)NC1CCCCC1)NC1CCCCC1,inactive
18,COC(=O)c1ccc(OC(=O)c2cnccn2)cc1,inactive
19,Cc1ccc(F)cc1NC(=O)CSCc1c(C)noc1C,inactive
20,O=C(COc1ncnc2c(Cl)cc(Cl)cc12)N1CCN(S(=O)(=O)c2ccccc2)CC1,inactive
21,O=C(COc1ccc(S(=O)(=O)Nc2cccc(C(F)(F)F)c2)cc1)N1CCOCC1,inactive
22,CCn1cc2nc(SCc3ccccc3Cl)n(CCc3ccccc3)c(=O)c2n1,inactive
23,O=C(Nc1ccc(S(=O)(=O)N2CCC(c3nc4ccccc4s3)CC2)cc1)c1ccccc1F,inactive
24,C#CC(C)(CC)NC(=O)Cn1nnc(-c2ccc(OCc3c(F)cccc3Cl)cc2)n1 (centres undefined),inactive
25,O=c1c(-c2ccccc2)coc2cc(O)ccc12,15.1 µM (active)
26,CC(=O)Nc1ccc(S(=O)(=O)Nc2ccc(N3CCOCC3)c(F)c2)cc1,inactive

row,Structure (SMILES),Potency
1,CCN(CC)C(=O)CS(=O)CC(=O)Nc1cc(OCCOC)c(Cl)cc1Cl (centres undefined),inactive
2,COc1ccc(CN(C)C(=O)c2cc(-c3ccc(C)cc3C)nc3ccccc23)c(OC)c1OC,inactive
3,COc1ccc(/C=C/C(=O)Nc2ccc3c(c2)OCCO3)cc1OC,23.9 µM (active)
4,Cc1ccccc1NC(=O)CN1C(=O)C(C)(C)c2ccccc21,inactive
5,COc1ccc([C@H]2CC(=O)C=C(/C=C/c3ccc(Cl)cc3)C2)cc1,inactive
6,COc1ccc(/C=C(\NC(=O)c2ccc(OC)c(OC)c2)C(=O)NCCc2c[nH]c3ccccc23)cc1,inactive
7,Cc1cc(NC(=O)CC(C)C)cc(-c2nc3ncccc3o2)c1O,inactive
8,O=C(COC(=O)c1c2c(nc3ccccc13)CCCC2)c1ccc(Br)s1,15.1 µM (active)
9,CCOC(=O)c1ccc(NC(=O)C2CC(=O)N(c3ccc(C(C)C)cc3)C2)cc1 (centres undefined),inactive
10,CCOC(=O)c1ccccc1NC(=O)c1nn(-c2ccc(OC)c(Cl)c2)c(=O)c2c1c1ccccc1n2C,inactive
11,Cc1cc(NC(=O)c2ccc(F)cc2)ccc1NC(=O)c1ccco1,16.9 µM (active)
12,Cc1nn(CC(=O)N/N=C/c2ccc(F)cc2)c(C)c1[N+](=O)[O-],inactive
13,Cc1[nH]n(-c2ccc([N+](=O)[O-])cc2)c(=O)c1C=NCCN1CCN(C(=O)c2ccccc2F)CC1,inactive
14,Cc1c(C(=O)N/N=C/c2ccccc2)[nH]c2c([N+](=O)[O-])cccc12,inactive
15,COc1ccc(C(=O)OCC(=O)N2CC(=O)Nc3ccccc32)cc1Br,inactive
16,Cc1ccc(Oc2nc(-c3ccccn3)nc3ccccc23)cc1,inactive
17,CCc1ccc(-c2nc(SCC(=O)NC3CCCC3)n[nH]2)cc1,19 µM (active)
18,COCCCNC(=O)c1ccc2c(c1)ncn2-c1ccccc1OC,inactive
19,CC(C)CNC(=O)/C=C/C(=O)O,inactive
20,COc1ccc(C(=O)/C=C/c2cccnc2)c(OC)c1,19 µM (active)
21,Cc1ccc(/C=N/NC(=O)COc2ccccc2-c2ccccc2)cc1,inactive
22,Cc1ccccc1N1CC(C(=O)Nc2nnc(SCCC3OCCO3)s2)CC1=O (centres undefined),inactive
23,O=C(NCC(c1ccco1)S(=O)(=O)c1cccs1)c1ccc(F)cc1 (centres undefined),inactive
24,COc1cccc(CNC(=O)Cn2c(=O)c3cccn3c3ccc(F)cc32)c1OC,inactive
25,O=C(NNC(=O)c1cc2c(s1)CCCC2)c1ccccc1,26.9 µM (active)
26,CC(C)(C)[Si](OCC[C@@H]1C[C@@]1(C)[C@@H](NP(=O)(c1ccccc1)c1ccccc1)c1ccccc1)(c1ccccc1)c1ccccc1,inactive
